Data on 38 molecules can be found in PubChem BioAssay.

In general, inhibition refers to the change of the read-out against control, counted positive when it falls. What is called AC50 is the concentration at which the activity in the assay is half-maximal.

Test [1] in a line: viability loss in pontine glioma line – cell-based, SU-DIPG-XVII, MIPE5.0, CellTiter-Glo, qHTS, dose response (AID 1347060).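 On AC50: cells exposed to compound for 48 hours before viability readout.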 The note with it: CellTiter-Glo ATP luminescence. (ATP-based viability assays read luminescence as a measure of living cells.)
For test [2], the system named is Hepatitis C virus NS3 helicase. The test is described as follows: blockers of NS3h binding to ssDNA – biochemical, fluorescence polarization, LOPAC1280 library, primary screen (AID 687035; in the data active means inhibition above about 37%). The conditions noted are these: Purified HCV NS3 helicase, Cy5-dT15 ssDNA binding fluorescence polarization; stronger effect = higher value; concentration not given here. (In general: Polarisation of emitted light reports the rotation of a fluorescent probe.)

A short description of test [3]: compounds altering Cy5-DNA-NS3h complex signal – biochemical, LOPAC1280, artefact control for HCV NS3 helicase inhibitor project (AID 687037; call rule not given here). The conditions noted are these: Cy5-DNA-NS3h complex fluorescence interference counterscreen. For orientation: A counterscreen serves to expose hits that act by an unwanted route or on another target.
Test [4] can be described thus: viability loss in pontine glioma line – cell-based, SU-DIPG-XIII, MIPE4.0, CellTiter-Glo, qHTS, dose response (AID 1347061; cut-off not given, nearly all actives have AC50 up to about 37 µM;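 further: cells exposed to compound for 48 hours before readout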). The note with it: CellTiter-Glo ATP luminescence.
Test [5] in a line: viability loss in pontine glioma line – cell-based, SU-DIPG-XIII, MIPE5.0, CellTiter-Glo, qHTS, dose response (AID 1347064; cut-off not given, nearly all actives have AC50 up to about 23 µM;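 on AC50: cells exposed to compound for 48 hours before the viability read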). The conditions noted are these: CellTiter-Glo ATP luminescence.
The target in test [6] is NAD(+) hydrolase SARM1 (Homo sapiens) (UniProt Q6SZW1). The test is described as follows: blocking NAD cleavage by SARM1 SAM-TIR – cell lysate, NAD-Glo luminescence (AID 1508614;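 active means compound whose remaining NAD level is above about 45 nM, limit read from the data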). The conditions noted are these: SAM-TIR HEK293T lysate NADase, at 1 µM, stronger effect = higher value.
A short description of test [7]: compounds altering HSF1 focus formation in cells – imaging, Selleck Cancer Library (AID 1347162; in the data active means plate-normalised HSF1 focus index below about 0.46). The note with it: human cells, HSF1 nuclear foci imaging, at 10 µM; SSMD: measured here: HSF1 foci SSMD mean; cell count: measured here: cell number; plate-normalised HSF1 focus index: stronger effect = lower value.
The nature of test [8]: compounds altering circadian rhythm period length – cell-based, LOPAC library, luminescence reporter (AID 2774; call rule not given here;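 further: values are relative to mean of DMSO wells on each plate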). The conditions noted are these: circadian reporter cells, at 7 µM, actives lie on both sides.

Each structure is given as a SMILES string. Records with an inconclusive call do not appear. Active and inactive are the calls of the source. Unless noted, cut-off not given; nearly all actives show AC50 up to about 26 µM.

NAD(+) hydrolase SARM1 (Homo sapiens), sequence (Q6SZW1 whole entry, looked up): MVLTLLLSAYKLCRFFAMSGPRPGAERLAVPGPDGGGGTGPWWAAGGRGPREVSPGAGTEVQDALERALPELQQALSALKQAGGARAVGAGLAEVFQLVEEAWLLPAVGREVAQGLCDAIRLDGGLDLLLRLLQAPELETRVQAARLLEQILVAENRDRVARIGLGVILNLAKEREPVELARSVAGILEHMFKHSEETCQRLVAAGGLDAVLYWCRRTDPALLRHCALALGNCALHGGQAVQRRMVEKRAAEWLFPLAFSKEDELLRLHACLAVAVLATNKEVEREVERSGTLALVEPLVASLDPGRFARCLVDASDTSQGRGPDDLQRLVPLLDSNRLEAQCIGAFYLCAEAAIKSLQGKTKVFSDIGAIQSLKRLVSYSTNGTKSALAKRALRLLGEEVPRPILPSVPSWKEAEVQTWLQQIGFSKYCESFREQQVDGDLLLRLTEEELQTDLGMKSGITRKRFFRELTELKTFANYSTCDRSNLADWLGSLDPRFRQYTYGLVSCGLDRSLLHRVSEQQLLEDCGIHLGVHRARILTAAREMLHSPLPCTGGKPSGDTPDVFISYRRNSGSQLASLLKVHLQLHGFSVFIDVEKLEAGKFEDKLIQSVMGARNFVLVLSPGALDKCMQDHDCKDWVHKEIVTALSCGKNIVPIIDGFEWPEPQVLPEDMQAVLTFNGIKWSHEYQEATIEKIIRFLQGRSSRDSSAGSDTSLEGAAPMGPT

`O=C(Nc1ccc(S(=O)(=O)N2CCOCC2)cc1)c1cc(Cl)ccc1NS(=O)(=O)c1ccc(Cl)s1`: the result in test [1] was inactive.

As to `CC(C)(C)C(=O)Oc1ccc(S(=O)(=O)Nc2ccccc2C(=O)NCC(=O)O)cc1`, in test [2], the inhibition was -5% (inactive). Further, the fluorescence ratio (interference) in test [3] is 0.9 (inactive). The molecule was called inactive in test [1], in test [4] and in test [5].

As to `O=P(O)(O)C(O)(Cn1ccnc1)P(=O)(O)O`, the result in test [1], in test [4] and in test [5] was inactive.

As to `CC(=O)OCC(=O)[C@@]12N=C(C)O[C@@H]1C[C@H]1[C@@H]3CCC4=CC(=O)C=C[C@]4(C)[C@H]3[C@@H](O)C[C@@]12C`, the result in test [1], in test [4] and in test [5] was inactive. The remaining NAD in test [6] was 10 nM (inactive).

With `N=C(N)c1ccc2cc(OC(=O)c3ccc(N=C(N)N)cc3)ccc2c1`, the molecule was called inactive in test [4] and in test [5].

For the molecule `COc1ccc2cccc(CCNC(C)=O)c2c1`, the call in test [4] and in test [5] was inactive.

Consider `COC(c1ccccc1)(c1ccccc1)[C@H](Oc1nc(C)cc(C)n1)C(=O)O`, for which, in test [4], the result was inactive.

With `CCC1=C[C@@H]2CN(C1)Cc1c([nH]c3ccccc13)[C@@](C(=O)OC)(c1cc3c(cc1OC)N(C)[C@H]1[C@@](O)(C(=O)OC)[C@H](OC(C)=O)[C@]4(CC)C=CCN5CC[C@]31[C@@H]54)C2`, the AC50 in test [1] was 0.204 µM (active). In addition, in test [5], the AC50 was 2.29 µM (active). Besides, in test [7], the SSMD amounted to 1.19, the cell count amounted to 6320 and the plate-normalised HSF1 focus index was 1.08 (inactive).

Regarding `CC(C(=O)O)c1ccc2c(c1)CC(=O)c1ccccc1S2` (stereo not given), the result in test [1] and in test [5] was inactive. Also, the AC50 in test [4] was 0.0059 µM (active).

For `C=CC(=O)Nc1cc2c(Nc3ccc(F)c(Cl)c3)ncnc2cc1OCCCN1CCOCC1`, the AC50 in test [1] was 6.61 µM (active); in test [5], 9.34 µM (active).

In the case of `COc1ccc(-c2ccc3cc(C(=O)O)ccc3c2)cc1C12CC3CC(CC(C3)C1)C2`, the AC50 in test [1] was 3.32 µM (active). In addition, in test [6], the remaining NAD was 10 nM (inactive).

On to `N#Cc1c(N(CC(=O)O)CC(=O)O)sc(C(=O)O)c1CC(=O)O`, for which the outcome in test [1], in test [4] and in test [5] was inactive.

Take `CN(C)C(=O)COC(=O)Cc1ccc(OC(=O)c2ccc(N=C(N)N)cc2)cc1`: the call in test [1] and in test [5] was inactive.

`O=[N+]([O-])c1cncn1CCN1CCOCC1`: the molecule was called inactive in test [1] and in test [5].

In the case of `c1cnc2cc3c(cc2n1)C1CNCC3C1`, the result in test [1], in test [4] and in test [5] was inactive.

As for `CCCCN(CCCC)CC(O)c1cc(Cl)cc2c1-c1ccc(Cl)cc1/C2=C/c1ccc(Cl)cc1` (stereo not given), the outcome in test [4] was inactive.

`Cc1cc2c(cc1CC(=O)c1sccc1S(=O)(=O)Nc1onc(C)c1Cl)OCO2`: the call in test [1] was inactive.

As for `CC(C)C[C@H](NC(=O)[C@H](CCc1ccccc1)NC(=O)CN1CCOCC1)C(=O)N[C@@H](Cc1ccccc1)C(=O)N[C@@H](CC(C)C)C(=O)[C@@]1(C)CO1`, the AC50 in test [1] was 0.0148 µM (active); in test [5] it was 0.00742 µM (active).

For the molecule `CCOC(=O)c1ccc(C#Cc2ccc3c(c2)C(C)(C)CCS3)nc1`, in test [1], the AC50 was 26.3 µM (active).

Regarding `NC(=O)c1ncn([C@@H]2O[C@H](CO)[C@@H](O)[C@H]2O)c1N`, the call in test [1], in test [4] and in test [5] was inactive. The remaining NAD in test [6] is 10 nM (inactive).

With `Cc1ccc(Nc2nccc(N(C)c3ccc4c(C)n(C)nc4c3)n2)cc1S(N)(=O)=O`, the AC50 in test [1] is 3.32 µM (active). The AC50 in test [5] is 3.72 µM (active). In test [7], the SSMD is 1.61, the cell count is 7340 and the plate-normalised HSF1 focus index is 1.1 (inactive).

Turning to `CC(C)OC(=O)OCOP(=O)(CO[C@H](C)Cn1cnc2c(N)ncnc21)OCOC(=O)OC(C)C`, in test [4], the molecule was called inactive.

Consider `COCCCN1CCC(NC(=O)c2cc(Cl)c(N)c3c2OCC3)CC1`, for which the result in test [1] was inactive.

As to `Clc1ccc(C(Cn2ccnc2)OCc2c(Cl)cccc2Cl)c(Cl)c1` (stereo not given), the half-maximal activity concentration (AC50) in test [1] is 23.5 µM (active); in test [5] it was 20.9 µM (active).

As to `Cc1cc(=O)c2c(O)c3c(O)cc(=O)c4c3c3c(cc(O)c1c23)C(C)(C)C=4O`, the AC50 in test [4] was 11.8 µM (active).

For `O=c1cc(O)c(Cl)c[nH]1`, the result in test [1], in test [4] and in test [5] was inactive.

`C[C@]12CCC(=O)C=C1[C@@H]1C[C@@H]1[C@H]1[C@@H]3[C@@H]4C[C@@H]4[C@@]4(CCC(=O)O4)[C@@]3(C)CC[C@@H]12`: the molecule was classed as inactive in test [1], in test [4] and in test [5]. Besides, the remaining NAD in test [6] is 10 nM (inactive).

Take `CCCCc1oc2ccc(NS(C)(=O)=O)cc2c1C(=O)c1ccc(OCCCN(CCCC)CCCC)cc1`: the results for the AC50 in test [1], in test [4] and in test [5] were 13.2 µM (active), 18.7 µM (active) and 11.8 µM (active), respectively.

In the case of `CCOC(=O)c1c(C)n(C)c2ccc(O)cc12`, the result in test [1] was inactive.

Turning to `N[C@@H](Cc1c[nH]c2ccc(O)cc12)C(=O)O`, the period change in test [8] is -0.25 h (inactive). Besides, the inhibition in test [2] was -3% (inactive). In addition, the fluorescence ratio (interference) in test [3] was 1 (inactive). Also, the outcome in test [1], in test [4] and in test [5] was inactive.

With `CC(=O)N[C@H]1[C@H]([C@H](O)[C@H](O)CO)OC(C(=O)O)=C[C@@H]1N=C(N)N`, in test [4], the result was inactive.

For the molecule `NCCCC(N)(C(=O)O)C(F)F` (stereo not given), the period change in test [8] is -0.04 h (inactive). Further, the inhibition in test [2] is -3% (inactive). In test [3], the fluorescence ratio (interference) is 1 (inactive). The molecule was called inactive in test [1] and in test [5].

`Cc1nnc(C(=O)NC(C)(C)c2nc(C(=O)NCc3ccc(F)cc3)c(O)c(=O)n2C)o1`: the outcome in test [1] and in test [4] was inactive.

For `Cc1ccc(C(=O)c2cc(O)c(O)c([N+](=O)[O-])c2)cc1`, the molecule was called inactive in test [1], in test [4] and in test [5].

As for `Clc1ccc(C(Cn2ccnc2)OCc2ccc(Sc3ccccc3)cc2)c(Cl)c1` (stereo not given), the AC50 in test [1] and in test [5] was 20.9 µM (active) each time.

Consider `O=C(O)c1ccc(-n2nc(-c3ccccc3O)nc2-c2ccccc2O)cc1`, for which the AC50 in test [1] was 16.6 µM (active).

For the molecule `CC1(C)CCC(C)(C)c2cc(NC(=O)c3ccc(C(=O)O)cc3)ccc21`, the molecule was classed as inactive in test [1] and in test [5]. Besides, the AC50 in test [4] was 23.5 µM (active).

`COc1nc(N)nc2c1ncn2[C@@H]1O[C@H](CO)[C@@H](O)[C@@H]1O`: the result in test [4] was inactive. The remaining NAD in test [6] was 10 nM (inactive).
